# Measured values published in PubChem BioAssay AID1508600 (Functional Genomics Laboratory (NCATS/FGL), 2020).
# Among all 53,000 sequences or so, about 3,700 (7%) were called active. Many of the other results were omitted from the sample, so actives are more common in it than they were. Unmarked numbers belong to inactive results.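 Rule for the calls: active = gene knockdowns whose robust z-score for IL-1 alpha signal is at least 2 or at most -2, so actives lie on both sides; inactive = the rest.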
# Test: Components of the Cytosolic LPS Sensing Pathway: Gene Identification via Genome-wide siRNA Screen;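 note: robust z of the log signal after scaling to non-targeting control siRNA wells of the plate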
# Conditions: RAW264.7 macrophages, IL-1a HTRF, actives lie on both sides, screened at 100 nM (by protocol), cells primed 5 h with Pam3CSK4 first
# Method in brief: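 Cells (RAW264.7, 1×10^4 per well) were transfected with siRNA at 100 nM and cultured 48h at 37 degrees C. Pam3CSK4 was added for 5 hours; LipidA transfection followed for 24 hour. IL-1a was then measured by HTRF.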
row,Sequence,z-score
1,GGACCUGAAACACGCCAAUTT against Cdk18,-0.35
2,GGUCCUUCGUAGUUGUGGUTT against Sp110,1.33
3,UCACUUGUACCAAAAAUGATT against Adcy1,-1.43
4,GGGAGAGAACGUGUUCUUCTT against P2rx6,-0.477
5,GGAGAUUUUCCAGAGGCUGTT against Josd1,-2.24 (active)
6,GGUCCCAGCAUGUUUACGUTT against Slc2a12,3.04 (active)
7,GGACUUUCACAGACCACUUTT against Rgma,0.999
8,GCCAUCACAAUUCUAAUCCTT against Vmn2r123,-1.54
9,GUAGUUGUUCUGAGAAAUCTT against Krtap19-2,-0.49
10,GCCCAAUCAAAAAAUGGUGTT against Zyx,-0.0505
11,GGACACCUACCAAAAGUUATT against Cd9,0.432
12,GGCUUUAGGUAGUAGUCUCTT against Kansl2,-2.9 (active)
13,GGAGCAAUCUGUUAAACUATT against Vash2,0.318
14,GGGUUUCAGAACUGAGUUATT against Saa1,-0.28
15,CGGAAGAAGUUAUUUAGAATT against 1700006J14Rik,0.87
16,GCACUACCAAGGCGAUAACTT against Tspan18,-0.624
17,GGUGCUCCUAUCCUGUUCATT against Lhfp,-0.331
18,GGAGUUGAUUGAAAUCAUCTT against Atp5c1,0.466
19,GCAGGCUACCUCUAAUCCATT against Slc23a3,-0.241
20,GGUACACUGGUAUACGUAUTT against Samd9l,-1.45
21,GCAAGUACGCUGCUCUGUCTT against Eif4b,0.397
22,GGAGAAGAAAACAUCAAGUTT against Hrh3,2.52 (active)

row,Sequence,z-score
1,CCGAUAAUAUCAAUGGAAATT against Med24,0.744
2,GGGAUUUCUGGAGAAAAUGTT against Csta2,-0.872
3,GGAGAGCAUUCCCAUUGCUTT against Ddx6,-2 (active)
4,CGCCAAACAGGCUAGAUCUTT against Ephb2,-0.101
5,GGUUCUGAGUAUUUAAAGCTT against Nt5dc3,2.21 (active)
6,CCAGACAGAAGGGUUAGCUTT against Mrps36,-2.03 (active)
7,GCUUGUGCCAAGCAUUCUUTT against Rdh1,0.861
8,GGUGACAGGUCAGAAAGUCTT against Tor1aip2,-2.78 (active)
9,CCUGUUUAAACUCUGCGGATT against Vit,0.678
10,GGGUCUACAAUCACCAGACTT against Wnt10a,1.15
11,GCUACUUUGACAUGCACACTT against Caly,2.1 (active)
12,GGAGAAACUAUGAUCUUUATT against Mmp13,0.117
13,GGAAAUUGCUCAGGAGUUUTT against Anxa5,-1.26
14,GCGAUACAACUCUUAUGACTT against Dennd5b,-0.521
15,GGUGAAGAGACUGGAGAACTT against Cavin2,-0.277
16,GGGACCUUGAUCAAAACCUTT against Gp5,-0.215
17,GCCAUUAACUAUGGGACCUTT against Lck,-0.0729
18,CGUUUUACCACCGUGUGCUTT against Gfra1,-0.284
19,GGCAGAGCUCAAAAAGAAATT against Ankrd1,-1.94
20,GGUCGACAGACUCUUGCAUTT against Mylk3,-0.982
21,GGUCCCAUAUACCAGAUCUTT against Slc3a1,1.63
22,GGCAUGAGCUAUCAGGACUTT against Efcab6,1.37

row,Sequence,z-score
1,GGUCAAUGUGAUUGAGGAUTT against Acap1,0.869
2,GCCAUUGACUGUACAGGUUTT against Taar4,0.74
3,GGAGAUAUGGCCAUCACUCTT against Toe1,1.11
4,CGAACCUGUUGACGGAUUCTT against Wnt1,0.563
5,GGGCAACGUAUUCACAUUATT against Manbal,2.86 (active)
6,GCCCUUGAAGAUUUGAGGUTT against Cops8,0.00555
7,GAGCUUCUGGCUGAGAUAATT against Espn,-0.388
8,GCCUAUGCAGCUCUCUCUGTT against Acat3,0.772
9,GCUGAUCCAACUGGAAUCUTT against Cep164,0.61
10,GGUAGGACUAACAAUAAAATT against Gpr4,-0.0158
11,GGAUGAGAACAACUCUGCUTT against Lrtm2,0.439
12,GGGCUUUGCUGUCUAUGCATT against Dmwd,-0.617
13,GGAGAAACCAGCUAAAGGATT against Car9,-0.235
14,CCAAGUAAUUCCUACUACUTT against Olfr1100,-0.25
15,GGUCUGGUCAUCUCAGUUUTT against Tmem159,3.53 (active)
16,GGCAUUCGAAGGGACAGAUTT against Arg2,-2.06 (active)
17,GGUUUUUCUGAGUUUCCGUTT against Il4i1,-1.03
18,GGAACAGGCCGAGUUAGUATT against Olfr414,1.45
19,GGAUACAGUUAAGAGAUAUTT against Xpr1,-1.34
20,GCCUGUUCUAUGUUACUGGTT against Olfr320,-1.99
21,GGAUGAGCAGAAAUGUGUATT against Plekho2,0.931
22,GUUCGGUACAACUUUUCUGTT against Alx4,0.326

row,Sequence,z-score
1,GGAGGAAAGUAUGAAGAAATT against Cyp2j9,-0.337
2,GGCCAAGCACGAUAAAUACTT against Stub1,-1.08
3,GCUACAACCUUGAGAAACUTT against Duoxa2,0.706
4,CCGUGACGAGCUUGUGGUUTT against Ap3b2,0.788
5,GCUGGUUACUCCCAAGACGTT against Dlgap2,2.18 (active)
6,CGACACUCAAUGUGAACUUTT against Grtp1,-0.881
7,GCAAAGUACCCACCUUUGUTT against Pitpna,2.06 (active)
8,GCCACGAACAUGAUGUACATT against Slco3a1,0.229
9,GCCCACGUAUUUGUCUGCUTT against Sprn,-2.58 (active)
10,GCCGAGGCUGUUGUGUUGATT against Gpaa1,-1.04
11,CCAUCAGUUUCAUUAUUGGTT against Fpr-rs6,-0.605
12,CCACCCUUCUUCUAUCGAATT against Ybx2,-1.11
13,CAGGCUGGUUACUUUGGCUTT against Lhfpl5,-0.246
14,GGACCUUUAGCUGGUUUAGTT against Sowaha,0.559
15,GGAAGAGAGGGUGAAUAUGTT against Tmem41b,-2.56 (active)
16,GGAUAGCUGCCAACACUACTT against Baiap2l2,-0.689
17,GCUGAGUCCAUUGAAGAAGTT against Pebp4,0.255
18,GGCAGUGUGUUAGAUUCUUTT against Cts3,2.35 (active)
19,GGAAUACUGAAUUUAAGGATT against Olfr1416,1.25
20,GGAGGAAGAAGAGAUACCUTT against Foxh1,-0.96
21,GCUCUUCAUAACUCUUGCUTT against Olfr1392,-0.288
22,CCAUUGGUUUUGAGGAUAUTT against Pomp,-1.18

row,Sequence,z-score
1,GGUUUCGUUGUUCUUGUUGTT against Ttc33,0.55
2,GUCUUUCCCUAAAAACAGCTT against Vmn1r47,-1.28
3,GUUACCUCUGUGUUGUACUTT against Olfr60,-0.148
4,CCAACUUCAAAACUAUCGUTT against Trp53bp1,2.19 (active)
5,CCAUCAUUUAUGAAGACCCTT against Dcaf7,-1.44
6,GGGCAGAAAAUCAUUUGUUTT against Anxa11,0.0839
7,GGAAGAAUUUGACAACCGCTT against Mrps18c,0.583
8,GGUAAUGAGGACAUGGAUCTT against Lyrm4,0.467
9,GCGGGAGAGCUAUGAAACATT against Mrps21,-0.0502
10,GGAAGGCAUUGAAGCUGAATT against Armt1,0.447
11,GGCAGGACAUUCUCAAAUCTT against Praf2,2.51 (active)
12,GGACAAAACGUGCAAUAUGTT against Pkdcc,-0.188
13,GCCCUUUGGAAGAAUACUCTT against Golt1b,-1.12
14,GGUCUCCUCCAAGAUGAUGTT against Mettl3,-1.01
15,GGCCUUUGCACGUGGAUUGTT against Zfp420,-0.221
16,CCACUUUCACAUGAAGUUATT against Eif2s3x,-0.7
17,GGAAAGAUUGUUUGAAGGCTT against Cask,-0.252
18,CCAAUCCAAACGAAGUUAATT against Rgs9,-0.977
19,GGUCGUCUUUUAAGAGUUUTT against Ccdc71l,3.03 (active)
